Screens as filed in PubChem BioAssay.
KB-V1 MDR tox: kills drug-selected multidrug resistant KB-V1 cells | actives 3.4% (n = 400,000) | KB-V1 MDR cells viability, CellTiter-Glo, 72 h | Potency, µM (top dose mostly 46.1 µM), hits mostly cytotoxic; note: % is set by controls: 0 for no effect and ±100 for the full control effect; nearly all actives have a fitted effect of over 60% in size
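KB-V1 cells (P-gp-expressing MDR subline of KB-3-1) in phenol-red-free DMEM with 10% FBS were exposed to library compounds over a concentration series for 72 h at 37 degrees C. Viability read by CellTiter-Glo luminescence; concentration-effect curves fitted after normalization.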
MCF10A rerep: inducers of DNA re-replication in MCF 10A breast cells; MCF 10A DNA re-replication, Hoechst nuclear intensity, 48 h; Potency, µM (doses to about 46.1 µM), inactives show top-dose activity, positive = re-replication, hits mostly activators; actives 2.9% (n = 350,000); note: % of control where 0% means no effect; nearly all actives have a fitted effect of over 50% in size
KB-3-1 cytotox: KB-3-1 parental cell cytotoxicity. KB-3-1 viability, CellTiter-Glo ATP luminescence, 72 h. Potency, µM (titrated, usually from 46.1 µM), actives largely listed as cytotoxic. actives 1.4% (n = 400,000). AID 1347075; note: % is set by controls: 0 for no effect and ±100 for the full control effect; nearly all actives have a fitted effect of over 60% in size
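Multi-concentration cytotoxicity screen in KB-3-1 cells grown in DMEM lacking phenol red with 10% FBS. After 72 h at 37 °C with compound, ATP-dependent luminescence was recorded.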
SW480 rereplic: inducers of DNA re-replication in SW480 colon cancer cells; SW480 DNA re-replication, Hoechst DNA content imaging, 48 h; Potency, µM (series often up to 46.1 µM), without a hit: at the top dose re-replication activation, most hits filed as activators; actives 1.8% (n = 340,000); AID 624297; note: % of control where 0% means no effect; nearly all actives have a fitted effect of over 55% in size
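Hoechst fluorescence of nuclei (405 nm excitation, 500-530 nm emission) measured by plate-scanning imager after 48 hr compound exposure at 37 C; re-replication scored as increased number of nuclei with elevated intensity.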
ELG1 DNA repair: ELG1-dependent DNA repair inhibition | HEK293T ELG1-luciferase reporter, luminescence, 16 h; DNA damage induced by 5-fluorouridine | Potency, µM (titrated, usually from 46.1 µM), without a hit: at the top dose activity change, negative = inhibition, hits mostly inhibitors | actives 2.3% (n = 330,000); note: % is set by controls: 0 for no effect and ±100 for the full control effect; nearly all actives have a fitted effect of over 55% in size
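Step one: seed 2,000 cells per well. Step two: pin-transfer compound or DMSO alongside 5-fluorouridine. Step three: incubate 16 hr, 37 °C, 5% CO2. Step four: add ONE-Glo, wait 30 min, read luminescence.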
The depositor's hits bear a star; i = inactive; ? = inconclusive; nt = not tested or not shown; [ ] = dose if it differs, or a comment. Only some compounds are listed: those with a hit (about 8.1% of all), similar ones and a draw of the others. Calls come from the whole dose curve; as a rule, active = well fitted curve in the direction sought with a large enough effect; inconclusive = small, poorly fitted or top-dose-only effect, or another doubt; inactive = no such curve, though single readings can be large; an effect the other way counts as inactive or inconclusive. Potency is the fitted concentration of half-maximal effect.

SMILES | KB-V1 MDR tox | MCF10A rerep | KB-3-1 cytotox | SW480 rereplic | ELG1 DNA repair
CSCCC1NC(=O)N(CC(=O)Nc2ccc(Cl)c(S(=O)(=O)N3CCOCC3)c2)C1=O (stereo not given) | i | 14% | i | 5% | -24%
Cc1ccc(Nc2ccncc2S(N)(=O)=O)cc1 | i | -4% | i | 9% | nt
COc1cc(NC(=O)CNC(=O)Cn2ccc3ccccc3c2=O)cc(OC)c1OC | ? | 20% | i | -1% | 0%
COc1ccc(-n2nc(C(=O)NCC(=O)NCCC3=CCCCC3)c3ccccc3c2=O)cc1 | i | 10% | i | 5% | 16µM*
Cc1sc(NC(=O)CSC2=NCCS2)nc1-c1ccccc1 | i | 8.9µM* | i | 0% | ?
Cc1nc(SCC(=O)N2c3ccccc3NC(=O)CC2C)c2c(C)c(C)sc2n1 (stereo not given) | i | ? | i | -20% | -21%
C=CCn1c(SCC(=O)c2cc(C)n(Cc3cccs3)c2C)nnc1-c1ccncc1 | ? | -12% | i | 0%[9.22 µM] | 16µM*
COc1ccccc1NC(=O)CSc1nnc(-c2ccccc2C)o1 | i | nt | i | nt | nt
COc1ccc(-n2c(COc3ccc(Cl)cc3)nnc2SCc2ccc(C#N)cc2)cc1 | ? | 15% | i | 2% | ?
Oc1c(Cl)cc(Cl)cc1/C=C/c1ccc2cccc(O)c2n1 | ? | 6.5µM* | ? | 12µM* | 23µM*
CC1(C)CC(NC(=O)c2cc(S(=O)(=O)N3CCOCC3)ccc2Cl)CC(C)(C)N1 | i | 1% | i | -8% | 21%
Cc1ccc2nc(-c3ccccn3)c(Nc3ccc(F)cc3)n2c1 | ? | nt | i | nt | nt
Cc1cc(C)nc(N2CCCC(C(=O)Nc3cc(F)ccc3C)C2)n1 (stereo not given) | 16µM* | -4% | i | -2% | -18%
COc1ccccc1NC(=O)c1ccc(S(=O)(=O)N(C)c2ccccc2)cc1 | i | 11% | i | 15% | -29%
Cc1ccc(OCC(=O)NNC(=O)C2CCC2)cc1C | i | 3.3µM* | i | -2% | ?
CCCn1c(=N)c(C(=O)NCC2CCCO2)cc2c(=O)n3cc(C)ccc3nc21 (stereo not given) | i | nt | i | nt | nt
CCN(CC)c1ccc(C(=O)N/N=C(\C)c2cccnc2)cc1 | ? | 20% | i | -4% | 14%
CCOc1ccccc1NC(=O)Cn1nnc(C(=O)NCc2ccco2)c1N | 0.26µM* | 0.13µM* | 0.01µM* | ? | 1%
O=C(CN1C(=O)c2ccccc2S1(=O)=O)Nc1ccccc1 | i | 6.5µM* | i | 0% | 20%
CCc1ccc(OCC(=O)NC(C)(C)C)cc1 | i | -1% | i | -2% | 28%
Cc1ccc2c(C(=O)N3CCN(c4ccccc4)CC3)cc(-c3cccnc3)nc2c1C | i | ? | i | 5% | ?
Cc1ccc(NC(=O)COc2ccccc2)c(NC(=O)c2ccccc2C)c1 | 5.8µM* | 4% | i | ? | nt
CC(C)Cn1c(O)c(N=NC(=O)c2cccc(S(=O)(=O)N3CCCCC3)c2)c2ccccc21 | 2.1µM* | ? | ? | ? | ?
O=C(NNc1nc(-c2ccccc2)cs1)c1ccco1 | i | 3% | i | 18µM* | ?
N#CCCn1cc(/C=N/O)c(-c2ccccc2)n1 | i | 2% | i | 1% | 23µM*
SMILES | KB-V1 MDR tox | MCF10A rerep | KB-3-1 cytotox | SW480 rereplic | ELG1 DNA repair
N#CCCC1CCCC=C1N(Cc1ccccc1)C(=O)C(Cl)Cl (stereo not given) | ? | 10µM* | i | 4% | 6%
COc1ccc(N2CCN(c3ncnc4scc(-c5ccccc5)c34)CC2)cc1 | ? | ? | ? | 22% | 16µM*
CC(=O)Nc1cc(OC(=O)c2ccco2)cc(OC(=O)c2ccco2)c1 | i | 2% | i | -9% | 4%
CC(C)(C)n1ncc2c(=O)n(CC(=O)NCc3ccco3)cnc21 | ? | ? | ? | 10% | ?
COC(=O)C1=CN(c2ccc3c(c2)OCO3)C(N)=C(C#N)C1c1ccc(-c2ccccc2)cc1 (stereo not given) | 3.7µM* | nt | 4.6µM* | nt | nt
Cc1cc(C)nc(NC(=O)c2ccc(COc3ccccc3Cl)cc2)c1 | i | 3.7µM* | ? | 13% | 0%
CC(Cn1cnc2ccccc21)C(=O)O (stereo not given) | i | 0% | i | 1% | 11%
O=C(Nc1ccc(F)cc1)C1CCN(c2ncnc3c2nc2n3CCCCC2)CC1 | i | 12% | i | 1% | ?
COc1ccccc1OC(=O)CCN1c2ccccc2Sc2ccccc21 | i | 3% | i | -2% | 3%
CCCc1nc2ccccc2c(=O)n1/N=C/c1c(C)[nH]n(-c2ccc(C)cc2)c1=O | 16µM* | 11% | 8.2µM* | ? | ?
Cc1nn(-c2ccccc2)c(Cl)c1/C=C1\SC(=S)N(CCCCCC(=O)O)C1=O | i | 12µM* | i | -2% | -8%
Cc1ccc(NC(NC(=O)c2ccccc2[N+](=O)[O-])C(Cl)(Cl)Cl)cc1 (stereo not given) | 21µM* | 0% | i | -5% | -4%
COc1cccc(CN(Cc2ccco2)S(=O)(=O)c2ccc(S(=O)(=O)NCc3ccccc3)cc2)c1OC | i | 4% | i | -1% | 12µM*
COC(=O)CSc1nnc2n1C(C)(C)Cc1ccccc1-2 | i | 5% | i | -1% | -4%
O=c1[nH]c(NCCO)nc2c1C1(CCCC1)Cc1ccccc1-2 | i | ? | i | -1% | -5%
COc1ccc(C(=O)COc2ccccc2C#N)cc1 | i | 16µM* | i | 1% | ?
Cc1cc(C(=O)CN2C(=O)C(=O)N(CC(C)C)C2=O)c(C)n1C1CC1 | 18µM* | 13% | i | ? | ?
CN(C)CCCNC(=S)N1CCC(C(=O)c2ccc(Cl)cc2)CC1 | i | nt | i | nt | nt
O=C(CC1CCS(=O)(=O)C1)NC1CCCCC1 (stereo not given) | i | 2% | i | -6% | 8%
CCOC(=O)c1c(-c2ccc(C)s2)csc1NC(=O)c1cccs1 | i | 10% | i | -15% | ?
O=C(c1cccc(C(F)(F)F)c1)N(c1ccccn1)C1CCCCC1 | i | 13% | i | -1% | ?
Cc1cc(OC2CCCCC2)nc(NCc2ccccc2)n1 | i | -14% | i | -13% | -14%
CCC(CC)C(=O)N1N=C(c2ccc(NS(C)(=O)=O)cc2)CC1c1ccccc1 (stereo not given) | ? | ? | i | -16% | ?
COCCn1c(SCC(=O)c2c[nH]c3ccccc23)nc2cc(C(=O)NC(C)C)ccc2c1=O | i | nt | i | nt | nt
